From PubChem BioAssay (NCI)
This is part of a sample that, as a whole, favours compounds with a hit. Of some 83,000 tested, about 20% had one in any assay.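 Values shown are percent growth following 48 h exposure of cells in 96-well plates to a single concentration of compound; below 10 was considered active.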 Active and inactive are the calls of the source.

How the values were obtained:
Assay in all cases: NCI-60 one-dose screen, 48 h (100 = growth as untreated, 0 = no growth, -100 = all killed)
Details in all cases: 10 µM unless noted
[1] = test system: NCI-H226 lung
[2] = test system: NCI-H322M lung
[3] = test system: HOP-62 NSCLC
[4] = test system: NCI-H460 lung
[5] = test system: HOP-92 NSCLC
[6] = test system: NCI-H522 lung
[7] = test system: A549/ATCC NSCLC
[8] = test system: 786-0 renal
[9] = test system: COLO 205 colon
[10] = test system: DU-145 prostate

Measured: growth

Cc1c(NC(=O)CSc2nc3sc4c(c3c(=O)n2-c2ccc(Cl)cc2)CCCC4)c(=O)n(-c2ccccc2)n1C
inactive: [1] 108% | [2] 94.9% | [3] 99.3% | [4] 96.8% | [5] 96.3% | [6] 96.8% | [7] 81.2% | [8] 102% | [9] 106% | [10] 89.4%

Cc1[nH]nc2ncc(C#Cc3cncc(C(=O)Nc4ccc(CN5CCN(C)CC5)c(C(F)(F)F)c4)c3)cc12
active: [1] 3.71% | [5] -23% | [9] -25.6%
inactive: [2] 44.3% | [3] 28.9% | [4] 10.7% | [6] 47.8% | [7] 23.9% | [8] 43.1% | [10] 36.4%

COc1ccc(/C=N/NC(=O)c2[nH]c3ccc(Br)cc3c2-c2ccccc2)s1
inactive: [1] 47.8% | [2] 50.8% | [3] 47.6% | [5] 52.1% | [7] 31.5% | [8] 11.4% | [10] 20.4%
active: [4] 3.58% | [6] -30.1% | [9] -55.8%

Cc1ccc(/C=C/c2nn3c(-c4ccco4)nnc3s2)cc1C
inactive: [1] 106% | [2] 97.1% | [3] 100% | [4] 104% | [5] 93.9% | [6] 104% | [7] 94% | [8] 100% | [9] 126% | [10] 103%

COc1cc(/C=C/C(=O)c2cc(OC)c(OC)c(OC)c2)ccc1Oc1nc(NCCO)nc(N2CCOCC2)n1
inactive: [2] 24% | [5] 13.5% | [10] 12.6%
active: [1] -1.45% | [3] 1.11% | [4] -51.6% | [6] -11.1% | [7] 6.84% | [8] -5.28% | [9] 3.69%

Cn1ccnc1C(=O)/C=C/c1ccc(NC(=O)Nc2ccccc2)cc1
inactive: [1] 35.9% | [2] 28.8% | [3] 16.1% | [5] 57.4% | [6] 11.9% | [9] 11.1%
active: [4] -56.7% | [7] 6.79% | [8] 5.89% | [10] 4.23%

OC1CCN(CCCOc2c3ccc(Cl)cc3nc3c2oc2ccc(Cl)cc23)CC1
active: [1] 2.57% | [4] -75.2% | [5] 9.66% | [6] 9.65% | [7] -52.9% | [8] -99% | [9] -11.1% | [10] -97.5%
inactive: [2] 15% | [3] 41%

Fc1ccc(-c2cc3nc(C(Cl)Cl)nc(-c4ccc(Cl)cc4)n3n2)cc1
inactive: [1] 78.9% | [5] 24.7% | [6] 30.3% | [8] 47.4%
active: [2] -44.9% | [3] -25.8% | [4] -66.3% | [7] -58.2% | [9] -56.6% | [10] -23%

CNC(=O)c1cc(-c2ccc(NC(=O)Nc3ccc(N4CCN(C)CC4)c(C(F)(F)F)c3)cc2)nc2cccnc12
inactive: [1] 84.6% | [5] 79.5%
active: [2] -78.4% | [3] -78.3% | [4] -76.3% | [6] -71.9% | [7] -81.9% | [8] -97.1% | [9] -41% | [10] -81.7%

Cc1nc(-c2cc3ccccc3oc2=O)ccc1C(=O)/C=C/c1ccc(N2CCOCC2)cc1
inactive: [1] 88.3% | [2] 107% | [3] 90.8% | [4] 89.7% | [5] 80% | [6] 61.4% | [7] 91.6% | [8] 75.3% | [9] 91.6% | [10] 91.1%

NS(=O)(=O)c1ccc(Nc2nc(SCC(=O)c3ccc(Cl)cc3)nc3ccccc23)cc1
inactive: [1] 87.1% | [2] 86.5% | [3] 95.3% | [4] 97.1% | [5] 84.4% | [6] 88% | [7] 97.1% | [8] 96% | [9] 107% | [10] 97.1%

COc1ccc(NC2=C(Cl)C(=O)C(C)=C(C)C2=O)cc1OC
inactive: [1] 92.6% | [2] 101% | [3] 99.6% | [4] 96% | [5] 130% | [6] 84.7% | [7] 87.2% | [8] 107% | [9] 110% | [10] 104%

COc1ccc(/C=N/Nc2ccnc3cc(Cl)ccc23)cc1Cl
active: [2] -64.1% | [3] -42.9% | [4] -79% | [5] -57.6% | [6] -73.7% | [7] -41.6% | [8] -94.9% | [9] -82.7% | [10] -57%
inactive: [1] 69%

COc1cccc(-c2nn(-c3ccccc3)cc2-c2ccnc(N3CCN(C(=O)c4ccccc4)CC3)c2)c1
inactive: [1] 109% | [2] 105% | [3] 113% | [4] 81.8% | [5] 71.2% | [6] 77.1% | [7] 71.7% | [8] 102% | [9] 97.7% | [10] 91.5%

O=C1Nc2cc(Cl)ccc2/C1=C\c1ccc(OCc2ccc(Br)cc2F)cc1
inactive: [9] 12.4%
active: [1] -50.9% | [2] -23.8% | [3] -21.1% | [4] -82.4% | [5] -58.5% | [6] -28.2% | [7] -28.9% | [8] -92.5% | [10] -13.2%

O=C1/C(=C/C2=Cc3ccccc3OC2)SC(=S)N1c1ccc(F)cc1
inactive: [1] 103% | [2] 97.2% | [3] 101% | [4] 105% | [5] 99.2% | [6] 90.4% | [7] 101% | [8] 96.3% | [9] 107% | [10] 104%

COc1cc(N=Cc2sc(Nc3nccs3)nc2O)cc(OC)c1OC
inactive: [1] 79.5% | [2] 74% | [3] 80.1% | [4] 69.9% | [5] 72.8% | [6] 93.6% | [7] 95.6% | [8] 96.6% | [9] 99.6% | [10] 93.3%

O=C1C2=C(C(=O)c3c(O)cccc31)C(c1ccco1)c1sc(=O)[nH]c1S2 (stereo not given)
inactive: [5] 69.5% | [8] 62.3%
active: [1] -20.7% | [2] -97.7% | [3] -72.2% | [4] -4% | [6] -5.29% | [7] -47.7% | [9] -89.4% | [10] -93.9%

COc1cccc(OC)c1-c1nnn(C)c1C(=S)N1CCN(c2ccc([N+](=O)[O-])cc2Cl)CC1
inactive: [1] 88.6% | [2] 82.6% | [3] 106% | [4] 101% | [5] 80.3% | [6] 93.6% | [7] 92.9% | [8] 92.1% | [9] 107% | [10] 100%

Clc1ccc2c(OCCCN3CCOCC3)c3oc4ccccc4c3nc2c1
inactive: [1] 33.7% | [2] 36% | [3] 63.6% | [4] 10.5% | [5] 45.3% | [6] 29% | [7] 33.5% | [8] 27.4% | [9] 12.8% | [10] 22.9%

O=C(c1ccc(Cl)cc1)C1[C@H](c2ccc(Cl)cc2)[C@@H](c2ccccc2)NC12C(=O)Nc1ccc(Br)cc12 (stereo not given in full)
inactive: [1] 38.1% | [2] 56.2% | [3] 58.6% | [6] 66% | [7] 29.2% | [8] 24.6% | [9] 55.9% | [10] 46.8%
active: [4] 8.65% | [5] -1.5%

O=C(N/N=C/c1ccc([N+](=O)[O-])s1)c1[nH]c2ccc(Br)cc2c1-c1ccccc1
active: [4] -26.1% | [5] -7.35% | [6] -44.5% | [8] 9.9% | [9] -55.5%
inactive: [1] 23.7% | [2] 54.9% | [3] 27.2% | [7] 14.5% | [10] 20.4%

COC(=O)C(C)NS(=O)(=O)/N=C1\NC(=O)NC1=C(Cl)Cl (stereo not given)
inactive: [1] 106% | [2] 102% | [3] 111% | [4] 113% | [5] 107% | [6] 101% | [7] 105% | [8] 103% | [9] 115% | [10] 109%

NC(=O)c1c(NC(=O)c2ccc(C3CCCCC3)cc2)sc2c1CCC(=O)C2
inactive: [1] 19.6% | [2] 97.8% | [3] 56.4% | [4] 15.8% | [7] 10.8% | [8] 26.3% | [10] 49.2%
active: [5] -15.4% | [6] -2.16% | [9] -36.1%

Cc1ccccc1NC(=O)/C=C/c1ccc(OCCOc2ccc3c(C)cc(=O)oc3c2)cc1
inactive: [1] 92.9% | [2] 92.2% | [3] 110% | [4] 91.8% | [5] 93.1% | [6] 85.1% | [7] 95.7% | [8] 110% | [9] 103% | [10] 100%

COc1cc(OC)c(C2C(Cl)C(=O)N2Nc2ncnc3ccccc23)cc1OC (stereo not given)
inactive: [1] 90.3% | [2] 92.3% | [3] 100% | [4] 107% | [5] 102% | [6] 94.2% | [7] 105% | [8] 98.6% | [9] 125% | [10] 109%
